Bioassay records: PubChem, several laboratories
BioA inh-1: inhibitors of Mycobacterium tuberculosis BioA enzyme. actives 0.096% (n = 360,000). inhibition, % at 9.99 µM. purified M. tuberculosis BioA enzyme, plate reader; in the data active = inhibition above about 40%
Rv3671c protease: inhibits the M. tuberculosis serine protease Rv3671c; P9WHR9; inhibition, % at 5.96 µM; actives 0.048% (n = 320,000); AID 2606; in the data active = inhibition above about 38%;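 also: extracellular domain of Rv3671c used as enzyme; 0% = enzyme with DMSO and 100% = no enzyme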
Target sequence (P9WHR9 whole entry, looked up, the tested form may be a part): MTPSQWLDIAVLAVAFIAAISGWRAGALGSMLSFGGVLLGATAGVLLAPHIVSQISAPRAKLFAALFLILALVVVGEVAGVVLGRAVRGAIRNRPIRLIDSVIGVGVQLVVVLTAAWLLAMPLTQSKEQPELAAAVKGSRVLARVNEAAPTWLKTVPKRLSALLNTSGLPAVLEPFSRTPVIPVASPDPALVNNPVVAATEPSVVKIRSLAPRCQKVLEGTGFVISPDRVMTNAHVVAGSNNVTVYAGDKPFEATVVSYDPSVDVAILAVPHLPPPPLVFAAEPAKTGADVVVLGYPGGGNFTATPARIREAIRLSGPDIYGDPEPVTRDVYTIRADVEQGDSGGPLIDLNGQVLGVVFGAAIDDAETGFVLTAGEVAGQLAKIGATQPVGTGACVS
Mtb FBA inh: inhibits M. tuberculosis FBA enzyme | purified M. tuberculosis FBA, fluorescence read-out | inhibition, % at 1 µM | actives 2.3% (n = 360,000) | P9WQA3; in the data active = inhibition above about 27%;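 also: 0% = vehicle and 100% = reference inhibitor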
GDH-TPI inh: inhibits GDH-TPI coupling enzymes, artifact for Mtb FBA screen; AID 588335; inhibition, % at 4.8 µM; GDH-TPI coupled enzyme counterscreen, NADH absorbance; actives 1.2% (n = 360,000); in the data active = inhibition above about 30%;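 also: 0% = DMSO wells and 100% = wells lacking the enzyme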
FadD28 FP inh: blocks FadD28 binding to the bisubstrate probe. inhibition, % at 12.5 µM. AID 588549. fluorescence polarization. actives 0.22% (n = 360,000); in the data active = inhibition above about 8.5%, passing the limit was not always enough
BioA inh-2: inhibitors of Mycobacterium tuberculosis BioA enzyme. shares compounds with BioA inh-1. purified BioA enzyme, plate reader, dose response. max activity, %. 310 tested, under 10 active;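 also: top concentration of the dilution series was 10 µM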
HepG2 cytotox: kills HepG2 cells; 310 tested, under 10 active; shares compounds with BioA inh-1; max activity, %; HepG2 cytotoxicity, plate reader
3T3 cytotox 5: NIH3T3 viability loss | activity change, negative = cytotoxicity, % at 26 µM | shares compounds with BioA inh-1 | 310 tested, under 10 active | NIH3T3 cytotoxicity, plate reader
* hit, by the source's call; i = inactive; ? = inconclusive; . = no result given; [ ] = dose if it differs, or a comment. This is a sample that favours compounds with a hit; in the whole collection about 3% have one here. Unless noted, no rule for the calls is given here.

SMILES | BioA inh-1 | Rv3671c protease | Mtb FBA inh | GDH-TPI inh | FadD28 FP inh | BioA inh-2 | HepG2 cytotox | 3T3 cytotox 5
CN1CCc2c(sc3c2C(=O)NC(c2cccc(OC(=O)c4cccs4)c2)N3)C1 (stereo unspecified) | -1.7 | -19.5 | 4.5 | 13.9 | -6.0 | . | . | .
CCOC(=O)C1(CCc2ccccc2)CCN(C(=O)CN2CCOC2=O)CC1 | 58.6* | 1.1 | 6.1 | -3.2 | -0.8 | -4.1 | 23.0 | 8.7
Cc1c(OC(C)C(=O)NCc2ccccn2)ccc2c3c(c(=O)oc12)CCC3 (stereo unspecified) | 43.1* | 6.4 | 30.0* | 13.3 | -3.0 | -8.0 | -5.1 | -2.8
COc1cc2cnc(-c3cccnc3)cc2cc1OC | 46.4* | 1.6 | 4.6 | 17.1 | -0.8 | -6.5 | -10.7 | -0.5
O=C(C[n+]1cc(-c2ccc(Cl)cc2)n2c1CCC2)N1c2ccccc2Sc2ccccc21 | 61.1* | -1.8 | -1.7 | 0.0 | -2.0 | -6.1 | -11.3 | 0.1
C[C@@H]1CCCCO[C@@H](CN(C)S(=O)(=O)c2cn(C)cn2)[C@H](C)CN([C@H](C)CO)C(=O)c2cc(NC(=O)Nc3ccc(C(F)(F)F)cc3)ccc2O1 | 2.9 | . | . | . | . | . | . | .
C[C@H]1CN([C@@H](C)CO)S(=O)(=O)c2ccc(C#CC3CC3)cc2O[C@H]1CN(C)C | -1.9 | . | . | . | . | . | . | .
COc1cccc(CNC(=O)[C@H]2[C@H](CO)[C@H]3Cn4c(ccc(C5=CCCCC5)c4=O)[C@@H]2N3)c1 | -0.4 | . | . | . | . | . | . | .
O=C(Nc1cccc(F)c1)C1CCCN(c2cnccn2)C1 (stereo unspecified) | 53.3* | -5.8 | -0.2 | 12.0 | 0.4 | -5.8 | -9.0 | 8.1
CC(=O)Nc1ccc2nc(-c3cccnc3)[nH]c2c1 | 55.9* | 8.5 | 4.9 | 16.1 | 1.2 | -5.5 | 6.9 | 2.6
O=C(c1ccc(S(=O)(=O)Nc2ccccc2F)cc1)N1CCN(c2ccccc2O)CC1 | 66.6* | -3.7 | 2.4 | 7.9 | -1.5 | -6.3 | 15.9 | -5.4
O=C1CCCc2c1cc(C(=O)NCCCN1CCOCC1)c(=O)n2-c1ccc(Cl)cc1 | 45.0* | -2.9 | 3.7 | 19.8 | 0.9 | -5.1 | -3.6 | -2.1
Cc1nc(N)ncc1-c1ccc2c(c1)OCO2 | -1.8 | -9.6 | 2.0 | 6.4 | 1.1 | . | . | .
COc1ccccc1NC(=O)N[C@@H]1CC[C@H](CCn2cc(-c3cccnc3)nn2)O[C@H]1CO | 56.7* | . | . | . | . | 5.0 | i | -8.8
C[C@H](CO)N1C[C@H](C)[C@H](CN(C)C(=O)C2CCOCC2)Oc2cc(C#Cc3ccncc3)ccc2S1(=O)=O | 3.6 | . | . | . | . | . | . | .
Cc1nc2c(C(=O)N3CCN(c4ccccn4)CC3)cnn2c(C)c1Cc1cccc(Cl)c1 | 40.2* | 9.4 | 3.2 | 0.5 | -1.9 | -6.5 | 11.1 | 5.1
CN1CCCC1CCOC(C)(c1ccccc1)c1ccc(Cl)cc1 (stereo unspecified) | 48.5* | . | -4.5 | -5.3 | -7.3 | 9.8 | 18.1 | ?
COc1ccc(NC2c3ccccc3C(=O)N2c2cccnc2)cc1Cl (stereo unspecified) | 51.5* | -3.0 | 0.2 | -6.2 | -3.7 | -7.2 | -15.9 | -2.7
O=C(c1cc2ccccn2n1)N1CCN(Cc2ccccc2)CC1 | -0.6 | 1.6 | 4.7 | 7.3 | 0.2 | . | . | .
Cn1ncc2cc3c(Nc4ccc(Cl)cc4)cccc3nc21 | 81.4* | . | 3.0 | . | 0.0 | -4.2 | -9.1 | -2.9
Cc1nn(-c2cccc(C(F)(F)F)c2)c(Cl)c1/C=N/Nc1cccc(C(=O)O)c1 | . | 10.6 | -0.8 | 12.2 | ? | . | . | .
O=C(C[C@@H]1C[C@@H]2c3cc(NC(=O)c4cccnc4)ccc3O[C@@H]2[C@@H](CO)O1)NCc1ccncc1 | 19.9 | . | . | . | . | . | . | .
CN(C)CC#Cc1ccc([C@@H]2[C@H]3CN(C(=O)c4ccc5c(c4)OCO5)CCCCN3[C@H]2CO)cc1 | 3.1 | . | . | . | . | . | . | .
O=C(C[C@@H]1CC[C@H]2[C@@H](COC[C@H](O)CN2Cc2ccccc2)O1)N1CCOCC1 | 2.0 | . | . | . | . | . | . | .
COc1ccc2nc3oc(C(=O)Nc4ccc(OC)c(OC)c4)cc3cc2c1 | 2.4 | -29.6 | 17.9 | 2.5 | -2.9 | . | . | .
SMILES | BioA inh-1 | Rv3671c protease | Mtb FBA inh | GDH-TPI inh | FadD28 FP inh | BioA inh-2 | HepG2 cytotox | 3T3 cytotox 5
NC(=O)c1ccc(Oc2cccc3cccnc23)c([N+](=O)[O-])c1 | 41.9* | -6.8 | 6.7 | 0.6 | -3.2 | 25.0 | 19.6 | 6.7
CC(=O)N1N=C(c2ccccc2)CC1c1cccs1 (stereo unspecified) | -1.3 | . | 8.9 | 5.2 | 2.7 | . | . | .
Cn1cnc(S(=O)(=O)N2C[C@H](O)COC[C@@H]3O[C@H](CC(=O)NCc4cc(F)cc(F)c4)CC[C@H]32)c1 | 0.5 | . | . | . | . | . | . | .
Cc1ccc(C(=O)Nc2ncc3c(n2)CC(c2ccco2)CC3=O)cc1 (stereo unspecified) | . | -6.6 | 2.9 | 13.1 | -2.3 | . | . | .
N#C/C(=C(/O)CCl)c1nnc2n1CCCCC2 | -2.1 | 4.4 | -4.6 | -0.6 | 0.0 | . | . | .
O=C(CN1C(=O)/C(=C/c2cccc(Br)c2)SC1=S)Nc1cccnc1 | 87.9* | -0.9 | -2.2 | 1.2 | -0.3 | 4.6 | 4.0 | 0.0
CC(=O)c1ccc(C(=O)N2CCCC(C(=O)c3ccc(Cl)cc3)C2)s1 (stereo unspecified) | 49.5* | -4.8 | -1.2 | -6.2 | -4.5 | -6.4 | 7.3 | -2.1
O=C(N[C@H]1CC[C@@H](CCn2cc(-c3cccnc3)nn2)O[C@H]1CO)c1ccccc1F | 46.7* | . | . | . | . | 3.1 | i | 1.5
Cc1cc(F)ccc1NC(=O)c1ccc(NS(=O)(=O)c2cccs2)cc1 | 0.7 | . | -0.5 | -7.1 | -3.5 | . | . | .
O=C(O)c1ccc(/C=N\Nc2ccc(S(=O)(=O)N3CCOCC3)cc2[N+](=O)[O-])cc1 | -0.5 | -4.5 | 3.7 | 0.5 | -0.4 | . | . | .
